Assay [1] is described as follows: qHTS assay to identify small molecule phospholipidosis (PLD) inducers (AID 1259344; active means well fitted curve in the direction sought with a large enough effect; an effect the other way counts as inactive or inconclusive). An outline of the steps:
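Cells (HepG2, 900 per well) attach for 4 h, receive LipidTOX Red and compound together, incubate 24 h at 37 C, are fixed 30 min with paraformaldehyde/Hoechst, then imaged at one site per well.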

A short description of assay [2]: qHTS assay to identify small molecule HDAC inhibitors (AID 1259364).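 Further: wild-type HCT-116 cells with endogenous class I/II HDAC activity; top concentration of the series differs between compounds; nearly all actives have a fitted effect of over 45% in size.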 In a few lines:
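HCT-116 wt cells, 1,500/well, overnight attach. Compounds (DMSO) 2 h, 37 °C. HDAC-Glo I/II, 30 min RT. Luminescence.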

Assay [3] in a line: qHTS assay to identify small molecule HDAC inhibitors - cell viability counter screen (AID 1259365). Further: series mostly up to about 92 µM; nearly all actives have a fitted effect of over 50% in size. An outline of the steps:
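HCT-116 wild-type, overnight attachment; 2hr drug exposure, 37C; CellTiter-Glo luminescent ATP readout after 30min RT.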

Assay [4] is described as follows: qHTS assay to identify small molecule antagonists of the sonic hedgehog signaling (Shh) pathway - cell viability counter screen (AID 1259367). Further: nearly all actives have a fitted effect of over 55% in size. An outline of the steps: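 Cytotoxicity was assessed in parallel with Shh reporter activity by measuring live-cell protease fluorescence (CellTiter-Fluor) in NIH/3T3 cells stably carrying Gli1-Luc, treated with compound under conditioned medium stimulation for 23 hr plus 1 hr reagent incubation.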

Assay [5] in a line: qHTS assay to identify small molecule agonists of the sonic hedgehog signaling (Shh) pathway (AID 1259368; calls by dose curve;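 further: NIH/3T3-derived 3T3Gli1-Luc cells carrying a stable Gli1-driven firefly luciferase reporter; series mostly up to about 92 µM; nearly all actives have a fitted effect of over 15% in size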). An outline of the steps: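 Following a 24 hr incubation with DMSO-dissolved compounds at 37 C, 5% CO2, Gli1-Luc NIH/3T3-derived cells received luciferase reagent for 30 min at room temperature prior to luminescence measurement.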
Assay [6] can be described thus: qHTS assay to identify small molecule antagonists of the sonic hedgehog signaling (Shh) pathway (AID 1259369; calls by dose curve; further: nearly all actives have a fitted effect of over 45% in size). An outline of the steps:
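Read-out is luminescence from a firefly luciferase gene controlled by the Gli1 response element, in 3T3Gli1-Luc cells pre-incubated 4hr then exposed to compounds and conditioned medium for 24hr.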

Assay [7] in a line: qHTS assay to identify small molecule agonists of the androgen receptor (AR) signaling pathway in the presence of an antagonist - cell viability counter screen (AID 1259379).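 Further: MDA-kb2 human breast cancer cells carrying an MMTV luciferase reporter; series mostly up to about 92 µM; nearly all actives have a fitted effect of over 25% in size.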 In a few lines: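 Each compound was tested at 15 concentrations on MDA-kb2 cells in the presence of 3.0uM nilutamide. Viability was measured by CellTiter-Fluor fluorescence after a 16 hr incubation at 37C in a CO2-free atmosphere.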

Assay [8] can be described thus: qHTS assay to identify small molecule agonists of the estrogen receptor beta (ER-beta) signaling pathway - cell viability counter screen (AID 1259380). Further: nearly all actives have a fitted effect of over 30% in size. Further: potency means the concentration at half of the fitted maximal effect. An outline of the steps:
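Compounds dissolved in DMSO were pin-transferred onto ER-beta-UAS-bla HEK293T cells that had settled 6 hr, and exposure ran 16 hr at 37C. Following the reporter read, CellTiter-Glo luminescence after 30 min at room temperature indicated cytotoxicity.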

Assay [9] in a line: qHTS assay to identify small molecule antagonists of the estrogen receptor beta (ER-beta) signaling pathway - cell viability counter screen (AID 1259382). Further: series mostly up to about 92 µM; nearly all actives have a fitted effect of over 55% in size. An outline of the steps: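 CellTiter-Glo ATP luminescence measured after the LiveBLAzer read in the same wells; ER-beta-UAS-bla HEK293T cells, 16 hr compound treatment with 1nM 17-beta-estradiol agonist at 37C, 5% CO2.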
A short description of assay [10]: qHTS assay to identify small molecule agonists of the estrogen receptor alpha (ER-alpha) signaling pathway in the presence of an antagonist - cell viability counter screen (AID 1259386).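 Further: series mostly up to about 92 µM; cells exposed to compounds for 22 h at 37 °C before the viability read; nearly all actives have a fitted effect of over 30% in size.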 An outline of the steps:
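Using estrogen-depleted VM7Luc4E2 cells, the 15-concentration compound series was applied together with 10.0nM ICI-182,780 and incubated 22hr at 37C/5% CO2. Cell viability was then scored by CellTiter-Fluor.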

The target of assay [11] is Progesterone receptor (Homo sapiens) (UniProt P06401). As to the kind of experiment: qHTS assay to identify small molecule agonists of the progesterone receptor (PR) signaling pathway (AID 1346784; calls by dose curve; further: nearly all actives have a fitted effect of over 30% in size; further: potency means the concentration at half of the fitted maximal effect). An outline of the steps: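 Fluorescence from LiveBLAzer B/G FRET substrate cleavage (2 hr, RT) reported PR activation in PR-UAS-bla HEK 293T cells treated 16 hr at 37C/5% CO2 with compounds; medium contained 2% charcoal-stripped FBS.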
Progesterone receptor (Homo sapiens), sequence (P06401 whole entry, looked up): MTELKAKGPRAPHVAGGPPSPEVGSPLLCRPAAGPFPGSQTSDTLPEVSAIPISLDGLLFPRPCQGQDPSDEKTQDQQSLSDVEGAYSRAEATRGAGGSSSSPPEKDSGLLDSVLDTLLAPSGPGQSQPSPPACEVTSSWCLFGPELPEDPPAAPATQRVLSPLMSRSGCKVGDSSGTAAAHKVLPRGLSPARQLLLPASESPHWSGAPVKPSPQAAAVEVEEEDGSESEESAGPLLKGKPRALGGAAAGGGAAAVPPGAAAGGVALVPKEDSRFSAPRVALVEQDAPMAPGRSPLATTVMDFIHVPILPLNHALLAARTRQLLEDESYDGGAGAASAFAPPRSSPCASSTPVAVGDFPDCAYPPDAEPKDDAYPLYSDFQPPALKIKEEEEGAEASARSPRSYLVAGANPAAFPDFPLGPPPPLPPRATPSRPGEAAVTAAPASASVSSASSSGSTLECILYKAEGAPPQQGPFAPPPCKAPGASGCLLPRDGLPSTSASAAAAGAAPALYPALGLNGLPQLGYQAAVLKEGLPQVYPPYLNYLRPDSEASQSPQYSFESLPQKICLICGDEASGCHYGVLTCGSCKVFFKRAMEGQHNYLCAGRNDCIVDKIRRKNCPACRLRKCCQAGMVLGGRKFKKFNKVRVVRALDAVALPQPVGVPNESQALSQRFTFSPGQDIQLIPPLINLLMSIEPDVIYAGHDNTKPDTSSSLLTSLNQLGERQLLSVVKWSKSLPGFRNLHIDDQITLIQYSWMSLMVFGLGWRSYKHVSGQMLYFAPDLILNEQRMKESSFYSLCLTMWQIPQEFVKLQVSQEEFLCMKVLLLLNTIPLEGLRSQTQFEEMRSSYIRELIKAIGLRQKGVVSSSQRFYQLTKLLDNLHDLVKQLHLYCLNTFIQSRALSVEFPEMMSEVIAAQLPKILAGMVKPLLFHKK

Assay [12] has the same target. As to the kind of experiment: qHTS assay to identify small molecule antagonists of the progesterone receptor (PR) signaling pathway (AID 1346795; active means well fitted inhibition curve with a large enough effect in the signal ratio in the repeat runs, not every such curve was filed as active; the % refers to the signal ratio). An outline of the steps: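 Fluorescence intensity measured 2 hr after adding beta-lactamase FRET substrate to PR-UAS-bla HEK293T cells that had been co-treated 16 hr with compound and 1 nM R5020 (final concentration) in 2% charcoal-stripped FBS.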

Assay [13] in a line: qHTS assay to identify small molecule antagonists of the progesterone receptor (PR) signaling pathway - cell viability counter screen (AID 1346798). Further: series mostly up to about 92 µM; nearly all actives have a fitted effect of over 50% in size. In a few lines:
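CellTiter-Glo luminescence; PR-UAS-bla HEK293T, 3,000 cells/well; compound + R5020, 16 hr, 37C/5% CO2; 30 min RT before read.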

Assay [14] in a line: qHTS assay to identify small molecule agonists of the sonic hedgehog signaling (Shh) pathway - cell viability counter screen (AID 1259366). Further: nearly all actives have a fitted effect of over 50% in size. In a few lines:
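Compounds in DMSO were pin-transferred onto 3T3 Gli1-Luc cells that had settled 4hr; plates then stood 24hr at 37C and 5% CO2. One hour before the end, CellTiter-Fluor was added and fluorescence recorded.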

Assay [15] addresses Estrogen receptor beta (Homo sapiens) (UniProt Q92731). The assay is described as follows: qHTS assay to identify small molecule agonists of the estrogen receptor beta (ER-beta) signaling pathway (AID 1259377; active means well fitted activation curve with a large enough effect in the signal ratio in the repeat runs, not every such curve was filed as active; the % refers to the signal ratio). In a few lines:
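qHTS in ER-beta-UAS-bla HEK293T cells: 6 hr settling, then 16 hr compound at 37C, then LiveBLAzer substrate 2 h at RT before fluorescence reading.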

Assay [16] shares this target. As to the kind of experiment: qHTS assay to identify small molecule antagonists of the estrogen receptor beta (ER-beta) signaling pathway (AID 1259378; active means well fitted inhibition curve with a large enough effect in the signal ratio in the repeat runs, not every such curve was filed as active; the % refers to the signal ratio). In a few lines:
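ER-beta-UAS-bla HEK293T (GripTite) cells in 2% charcoal-stripped FBS medium were preincubated 6 hr at 37C, dosed with compound, then stimulated with 1 nM E2 (final) for 16 hr; beta-lactamase reporter read by B/G FRET fluorescence after 2 hr substrate loading.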

A short description of assay [17]: qHTS assay to identify small molecule agonists or antagonists of the thyroid stimulating hormone receptor (TSHR) signaling pathway - wild type cell line counter screen (AID 1259384; calls by dose curve). In a few lines:
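Wild-type HEK293 cells were plated 18 h at 37 C/5% CO2, pin-dosed with compound plus Ro20-1724 medium, held 30 min at room temperature, then given cAMP-d2 and anti-cAMP-cryptate; fluorescence was read after 1 h. Fifteen concentrations, triplicate.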

Assay [18] addresses Thyrotropin receptor (Homo sapiens) (UniProt P16473). As to the kind of experiment: qHTS assay to identify small molecule antagonists of the thyroid stimulating hormone receptor (TSHR) signaling pathway (AID 1259385; calls by dose curve; further: nearly all actives have a fitted effect of over 20% in size). An outline of the steps: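 TSHR-HEK293 cells were plated and held 18 h at 37C/5% CO2, then given compound plus Ro20-1724 and stimulated with TSH at 1.5 ng/mL final. After 30 min at room temperature, cAMP was detected with cAMP-d2/anti-cAMP-cryptate (1 h) by fluorescence.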

For assay [19], the target named is Estrogen receptor (Homo sapiens) (UniProt P03372). As to the kind of experiment: qHTS assay to identify small molecule agonists of the estrogen receptor alpha (ER-alpha) signaling pathway in the presence of an antagonist (AID 1259383; calls by dose curve; further: top concentration of the series differs between compounds; nearly all actives have a fitted effect of over 15% in size). An outline of the steps:
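Luminescent ERE-luciferase reporter, VM7Luc4E2 cells (endogenous ER-alpha); 10.0nM ICI-182,780 final; 15-point compound titration; 22hr at 37C; ONE-Glo, 30min RT.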

Assay [20] has as its target Androgen receptor (Homo sapiens) (UniProt P10275). The assay is described as follows: qHTS assay to identify small molecule agonists of the androgen receptor (AR) signaling pathway in the presence of an antagonist (AID 1259381; calls by dose curve; further: nearly all actives have a fitted effect of over 15% in size). In a few lines:
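Plated MDA-kb2 cells (3,000/well) were pre-incubated 5hr, given nilutamide (3.0uM final) or buffer, then dosed with compounds in DMSO at 15 concentrations. Luciferase activity was quantified by luminescence after 16hr at 37C.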

Results filed as inconclusive are left out. The source holds several records for some structures; these can differ, active in one and inactive in another. The source made the active and inactive calls. Unless noted, the call rests on the fitted dose curve; in most records, active means well fitted curve in the direction sought with a large enough effect in the repeat runs; inconclusive means weak or mixed curves; inactive means no such curve, though single readings can be large; an effect the other way counts as inactive or inconclusive.
On the % scale 0 is the no-effect control and ±100 the full control effect.

Thyrotropin receptor (Homo sapiens), sequence (P16473 whole entry, looked up): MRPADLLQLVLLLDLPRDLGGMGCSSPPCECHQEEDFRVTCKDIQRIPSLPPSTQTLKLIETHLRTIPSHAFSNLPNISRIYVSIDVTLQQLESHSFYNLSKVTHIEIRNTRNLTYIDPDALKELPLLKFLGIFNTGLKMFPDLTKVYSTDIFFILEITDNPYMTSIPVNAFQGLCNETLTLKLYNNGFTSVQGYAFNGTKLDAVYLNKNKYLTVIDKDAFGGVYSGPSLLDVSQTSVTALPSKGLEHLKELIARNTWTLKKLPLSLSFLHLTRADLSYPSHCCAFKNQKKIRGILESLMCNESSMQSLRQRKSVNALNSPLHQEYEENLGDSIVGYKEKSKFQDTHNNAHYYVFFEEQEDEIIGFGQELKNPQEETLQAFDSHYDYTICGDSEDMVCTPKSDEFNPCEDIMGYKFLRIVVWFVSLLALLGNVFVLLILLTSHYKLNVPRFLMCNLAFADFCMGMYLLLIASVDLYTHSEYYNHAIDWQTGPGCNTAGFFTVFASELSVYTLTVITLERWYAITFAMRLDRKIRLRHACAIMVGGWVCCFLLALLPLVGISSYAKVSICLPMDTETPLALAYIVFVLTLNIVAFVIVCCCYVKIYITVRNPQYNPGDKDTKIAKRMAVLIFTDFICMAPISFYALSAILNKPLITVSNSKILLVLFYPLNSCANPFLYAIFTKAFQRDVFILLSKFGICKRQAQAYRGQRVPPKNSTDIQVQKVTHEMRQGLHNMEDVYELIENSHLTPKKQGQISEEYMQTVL
Estrogen receptor beta (Homo sapiens), sequence (Q92731 whole entry, looked up): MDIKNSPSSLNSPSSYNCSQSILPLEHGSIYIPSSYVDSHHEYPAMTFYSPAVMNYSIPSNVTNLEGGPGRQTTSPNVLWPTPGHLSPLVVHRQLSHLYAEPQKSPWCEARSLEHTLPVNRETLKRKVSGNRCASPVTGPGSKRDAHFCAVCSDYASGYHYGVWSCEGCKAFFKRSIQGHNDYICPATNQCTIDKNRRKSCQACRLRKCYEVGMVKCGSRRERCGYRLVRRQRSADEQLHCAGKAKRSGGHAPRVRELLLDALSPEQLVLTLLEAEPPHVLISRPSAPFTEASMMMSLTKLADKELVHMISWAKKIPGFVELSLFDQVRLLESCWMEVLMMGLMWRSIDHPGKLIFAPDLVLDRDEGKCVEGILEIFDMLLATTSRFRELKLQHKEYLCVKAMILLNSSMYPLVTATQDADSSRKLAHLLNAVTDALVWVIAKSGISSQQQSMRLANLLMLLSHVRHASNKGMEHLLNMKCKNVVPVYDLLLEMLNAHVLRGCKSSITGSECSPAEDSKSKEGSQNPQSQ
Estrogen receptor (Homo sapiens), sequence (P03372 whole entry, looked up): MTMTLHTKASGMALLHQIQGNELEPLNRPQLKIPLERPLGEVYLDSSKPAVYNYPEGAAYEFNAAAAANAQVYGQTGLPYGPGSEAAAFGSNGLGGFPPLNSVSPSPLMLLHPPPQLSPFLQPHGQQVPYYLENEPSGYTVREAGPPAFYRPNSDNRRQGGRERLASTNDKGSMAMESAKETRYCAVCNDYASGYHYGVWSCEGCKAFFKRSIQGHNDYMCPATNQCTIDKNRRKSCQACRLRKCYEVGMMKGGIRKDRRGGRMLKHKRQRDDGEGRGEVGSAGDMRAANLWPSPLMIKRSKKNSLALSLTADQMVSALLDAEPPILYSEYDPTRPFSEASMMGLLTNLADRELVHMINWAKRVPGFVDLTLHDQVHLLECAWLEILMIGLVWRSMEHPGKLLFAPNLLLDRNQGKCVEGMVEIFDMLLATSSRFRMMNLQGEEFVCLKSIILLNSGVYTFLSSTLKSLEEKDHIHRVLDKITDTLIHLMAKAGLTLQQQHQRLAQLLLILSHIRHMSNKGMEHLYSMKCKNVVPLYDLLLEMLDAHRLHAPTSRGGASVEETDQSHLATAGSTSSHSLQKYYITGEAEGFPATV
Androgen receptor (Homo sapiens), sequence (P10275 whole entry, looked up): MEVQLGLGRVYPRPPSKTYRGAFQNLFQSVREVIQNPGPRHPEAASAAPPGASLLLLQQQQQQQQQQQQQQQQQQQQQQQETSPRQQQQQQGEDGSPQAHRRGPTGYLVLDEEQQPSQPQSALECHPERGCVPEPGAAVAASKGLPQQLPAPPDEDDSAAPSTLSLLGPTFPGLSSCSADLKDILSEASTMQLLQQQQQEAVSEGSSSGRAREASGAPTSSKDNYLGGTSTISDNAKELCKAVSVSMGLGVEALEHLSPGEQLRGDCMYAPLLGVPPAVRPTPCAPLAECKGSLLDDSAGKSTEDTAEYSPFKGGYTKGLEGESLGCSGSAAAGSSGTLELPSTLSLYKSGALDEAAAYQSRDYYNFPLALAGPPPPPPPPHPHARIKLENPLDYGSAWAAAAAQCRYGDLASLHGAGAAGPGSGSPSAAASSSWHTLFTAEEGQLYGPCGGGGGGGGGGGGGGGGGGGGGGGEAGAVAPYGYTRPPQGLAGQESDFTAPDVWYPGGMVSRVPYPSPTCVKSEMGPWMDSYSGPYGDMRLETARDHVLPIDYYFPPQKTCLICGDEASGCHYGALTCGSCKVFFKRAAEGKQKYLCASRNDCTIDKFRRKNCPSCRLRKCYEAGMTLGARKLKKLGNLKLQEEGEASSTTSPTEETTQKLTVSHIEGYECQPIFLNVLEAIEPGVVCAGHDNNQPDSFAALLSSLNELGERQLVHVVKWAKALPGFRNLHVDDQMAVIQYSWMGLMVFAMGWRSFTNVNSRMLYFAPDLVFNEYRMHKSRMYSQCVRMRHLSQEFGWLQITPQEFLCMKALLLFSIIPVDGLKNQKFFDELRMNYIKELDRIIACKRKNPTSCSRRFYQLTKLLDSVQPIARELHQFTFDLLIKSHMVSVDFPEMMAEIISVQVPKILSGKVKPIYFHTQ

`O=C(O)[C@H](O)[C@@H](O)[C@H](O)[C@H](O)CO`: the result in assay [1], in assay [3] and in assay [5] was inactive. In addition, the Potency entry in assay [2], in [4], in [6], in [7], in [8] and in assay [9] was “inactive” each time. Besides, the Potency entry in assay [10], in assay [12] and in assay [13] was “inactive” in each case. Moreover, the Potency in assay [11] is 2.43 µM (active). Moreover, the activation in assay [11] is -0.268% [at 3.27 µM] (inactive).

As to `OCCOCCN1CCN(C2=Nc3ccccc3Sc3ccccc32)CC1`, the call in assay [1], in [3], in assay [5] and in [17] was inactive. The Potency result in assay [2], in [14], in assay [4], in assay [6], in [15] and in assay [16] was “inactive” throughout. Besides, the Potency entry in [7], in assay [9], in assay [18], in assay [10], in assay [11] and in assay [12] was “inactive” throughout. Further, in assay [13], the Potency result was “inactive”. The Potency in assay [8] is 13.3 µM (active).

In the case of `COc1cc(Cc2cnc(N)nc2N)cc(OC)c1OC`, the outcome in [1], in assay [3], in assay [5] and in [17] was inactive. For the same compound, the Potency result in assay [2], in assay [14], in [4], in [6], in assay [15] and in assay [16] was “inactive” each time. Also, the Potency entry in [7], in [8], in assay [9], in [19], in assay [18] and in [10] was “inactive” in each case. In addition, the Potency result in assay [12] and in assay [13] was “inactive” each time. Further, the Potency in assay [11] was 5.43 µM (active) and inactive.

As for `C[Si](O[Si](C)(C)C)O[Si](C)(C)C`, the Potency entry in [2], in [14], in assay [4], in assay [6], in assay [15] and in assay [16] was “inactive” in each case. Also, the Potency result in [7], in [8], in assay [20], in assay [9], in assay [18] and in assay [10] was “inactive” each time. Also, the Potency entry in [11], in assay [12] and in [13] was “inactive” each time. For the same compound, the outcome in [3] and in [5] was inactive.

On to `O=c1[nH]c(=O)n([C@H]2C[C@H](O)[C@@H](CO)O2)cc1Br`, for which the compound was classed as inactive in [1], in [3], in assay [5] and in assay [17]. Besides, the Potency entry in assay [2], in assay [14], in assay [4], in assay [6], in assay [15] and in assay [16] was “inactive” throughout. Further, the Potency entry in assay [7], in assay [8], in assay [9], in [18], in [10] and in assay [11] was “inactive” in each case. The Potency entry in [12] and in assay [13] was “inactive” in each case.

For the compound `CC1=CCC2CC1C2(C)C` (centres undefined), the result in assay [1], in assay [3], in assay [5] and in assay [17] was inactive. The Potency result in [2], in assay [14], in assay [4], in assay [6], in assay [15] and in assay [16] was “inactive” throughout. Moreover, the Potency result in [7], in assay [9], in assay [18], in [10], in assay [11] and in assay [12] was “inactive” each time. In assay [13], the Potency entry is “inactive”.

As to `O=C1CCC(N2C(=O)c3ccccc3C2=O)C(=O)N1` (centres undefined), the compound was called inactive in [1], in assay [3] and in [5]. The Potency entry in assay [2], in [14], in assay [4], in [6], in assay [15] and in assay [16] was “inactive” throughout. The Potency entry in assay [7], in [9], in [18], in assay [10], in assay [11] and in assay [12] was “inactive” in each case. Further, in assay [13], the Potency result is “inactive”.

The record behind these values is PubChem BioAssay (Tox21).
